From PubChem BioAssay AID2501 (Southern Research Specialized Biocontainment Screening …, 2010)
Screen size: about 2,200 compounds; about 1,200 (55%) were called active. So high a share suggests a set chosen from earlier hits. The list shows a part of the results. A number with no mark means an inactive call. No cut-off is given here; in the data, nearly all actives have IC50 up to about 92 µM.

Experiment: counter assay for TAg ATPase ADP read-out – biochemical, ADP-Hunter, fluorescence, counter-screen (AID 2501);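 note: purified T antigen ATPase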;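 for inhibition: 0% = enzyme with vehicle and 100% = reference inhibitor wells; higher means more inhibition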
Conditions: series mostly up to 100 µM; inhibition: at the top concentration

| SMILES | inhibition | IC50 |
| --- | --- | --- |
| Cc1cc2ccccc2n1CCNC(=O)COc1ccc2ccccc2c1 | -19.9% |  |
| O=C(CCC(=O)N1CCN(c2ccc(O)cc2)CC1)c1cccs1 |  | 2.87 µM (active) |
| CC(=O)c1sc2nsc(SCCN3CCOCC3)c2c1N |  | 21.3 µM (active) |
| CC(NC(=O)Nc1ccc(O)cc1)(C(F)(F)F)C(F)(F)F |  | 6.77 µM (active) |
| O=[N+]([O-])c1c(Nc2ccc(O)cc2)cc(Cl)c2nonc12 |  | 26.9 µM (active) |
| Cc1cc(C)nc(Nc2ccc(O)cc2)n1 |  | 3.35 µM (active) |
| COc1ccc(Cc2nc3ccccc3n2CC(=O)N/N=C/c2ccc(O)cc2)cc1OC |  | 4.33 µM (active) |
| Cc1cccc(-n2c(O)c(C=Nc3ccc(O)cc3)c3ccccc3c2=O)n1 |  | 3.7 µM (active) |
| CC(=O)c1cc2c(O)c(O)ccc2o1 |  | 7.04 µM (active) |
| COc1ccc(-c2nnc(SCC(=O)c3ccc[nH]3)n2-c2ccccc2)cc1 | -19.4% |  |
| CCOc1cc(/C=N/NC(=O)CCc2n[nH]c(=O)[nH]c2=O)ccc1O |  | 9.46 µM (active) |
| O=C(c1ccc(-c2ccccc2Cl)s1)N1CCOCC1 | 1.32% |  |
| NC(=O)C(Cc1ccccc1)N1C(=O)c2ccccc2C1=O (stereo not drawn) | 0.03% |  |
| c1coc(-c2nnc(-c3ccco3)nn2)c1 | 12.1% |  |
| COc1cc(/C=C(\C#N)C(=O)N2CCCCC2)ccc1O |  | 5.73 µM (active) |
| O=C(OCn1nnc2ccccc2c1=O)c1ccc(O)cc1 | -20.6% |  |
| O=C(c1ccccc1)N1CCN(c2ccc(NCc3ccc4c(c3)OCO4)cc2)CC1 |  | 5.7 µM (active) |
| CCOc1ccc(N2C(=O)CC(N3CCOCC3)C2=O)cc1 (stereo not drawn) | -1.89% |  |
| Cc1cc(C)c2c(=O)n(CC(=O)Nc3cccc(Cl)c3C)sc2n1 | -7.59% |  |
| COC/C=C/C1=CC2=CC(=O)C(C)(OC(=O)c3cnc4ccccc4n3)C(=O)C2=CO1 (stereo not drawn) | -8.04% |  |
| O=[N+]([O-])c1ccc(S(=O)(=O)N2CCSC2c2ccco2)cc1 (stereo not drawn) | -53.9% |  |
| N#CC1=C(N)n2c(s/c(=C\c3ccco3)c2=O)=C(C#N)C1c1ccco1 (stereo not drawn) | 5.17% |  |
| O=[N+]([O-])c1cccc(S(=O)(=O)N/N=C/c2ccc(O)cc2)c1 |  | 5.86 µM (active) |
| O=C(Nc1cccc2c1CCCC2)c1ccccc1Cl | -13.3% |  |
| CC12CCC(C/C1=N/O)C2(C)C (stereo not drawn) | -1.49% |  |
| COc1ccc(C(=O)N2CCN(C(=O)C3COc4ccccc4O3)CC2)cc1 (stereo not drawn) | -0.44% |  |
| CCOc1cc(/C=C2/N=C(C)C(C(=O)OC)=C2O)ccc1O |  | 3.91 µM (active) |

| SMILES | inhibition | IC50 |
| --- | --- | --- |
| N#C/C(=C\c1ccc(O)c(O)c1)C(=O)NCCc1ccccc1 |  | 5.36 µM (active) |
| CCOC(=O)c1c(N)ssc1=S | 20.8% [at 12.5 µM] |  |
| O=C(NC1CCCC1)C(c1ccc(F)cc1)N(Cc1ccc(F)cc1)C(=O)c1ccn[nH]1 (stereo not drawn) | -25.8% |  |
| O=C(CCCN1C(=O)/C(=C\c2ccco2)SC1=S)Nc1ccc(O)cc1C(=O)O | 18% |  |
| COc1ccccc1NC(=O)c1c([N+](=O)[O-])cnn1C | -9.19% |  |
| Nc1ncc(N=Nc2cc(C(=O)O)ccc2Cl)s1 |  | 12.4 µM (active) |
| N=c1c[n+](N2CCOCC2)[n-]o1 | 4.79% |  |
| COc1ccc(OC)c(CCNC(=O)Cn2sc3nc(C)cc(C)c3c2=O)c1 | 11.8% |  |
| Cn1ncc2nnn(-c3ccccc3)c(=O)c21 | -9.11% |  |
| COc1ccc(N2CCC(CNC(=O)Nc3cccc(OC)c3)C2)cc1 (stereo not drawn) |  | 3.36 µM (active) |
| COc1ccc(CCNC(=O)CSc2nncs2)cc1 | -4.58% |  |
| CCOC(=O)CC(=O)CSc1nc(N)c(C#N)c(-c2ccc(Cl)cc2)c1C#N | -31.3% |  |
| COc1cccc2c1NC(C(=O)O)C1CC=CC21 (stereo not drawn) | -9.16% |  |
| NS(=O)(=O)c1ccc(N=Nc2c[nH]c(=O)c(O)c2)cc1 |  | 7.75 µM (active) |
| CCNc1ccc(N=Nc2c(C)n(C)n(-c3ccccc3)c2=O)cc1 |  | 3.42 µM (active) |
| Cc1ccc2nc(-c3ccccn3)c(NC3CCCC3)n2c1 |  | 10.1 µM (active) |
| COc1cccc(NC(=O)CC2(CC(=O)O)CCCC2)c1 | -18.3% |  |
| Cc1ccc(OC(=S)Nc2ccc(O)cc2)cc1 |  | 7.84 µM (active) |
| CCOc1cc(/C=C2\C(=O)NN(c3ccccc3)C2=O)cc([N+](=O)[O-])c1O |  | 6.78 µM (active) |
| Cc1onc(-c2c(F)cccc2Cl)c1C(=O)OCC(=O)NC(c1ccccc1)c1ccccc1 | 5.42% |  |
| Cc1ccsc1/C=N/n1c(-c2cccnc2)n[nH]c1=S |  | 25 µM (active) |
| CC(C)C1N=C2c3ccccc3N=C(SCC(=O)c3ccc(O)c(O)c3)N2C1=O (stereo not drawn) |  | 4.05 µM (active) |
| O=C(O)CCC(=O)Nc1ccc(SSc2ccc(NC(=O)CCC(=O)O)cc2)cc1 | -10.5% |  |
| COC(=O)CCC(=O)OC1(C)C(=O)C2=COC(c3ccc(OC)cc3)=CC2=C(Br)C1=O (stereo not drawn) | -24% |  |
| O=C(c1ccc(Cl)cc1)C1CCCN(C(=O)c2csnn2)C1 (stereo not drawn) | 7.02% |  |
| Cc1cs/c(=N\N=C\c2ccc(O)cc2)n1Cc1ccco1 |  | 5.01 µM (active) |
